# Test results: the supplement of paper PMC5407854, “Inhibitor of ppGalNAc-T3-mediated O-glycosylation blocks cancer cell invasiveness and lowers FGF23 levels” (eLife, 2017)
# In all, about 1,700 compounds were measured (“T2 sensor activation Q score (MG/GFP ratio z-score vs DMSO controls)”: median about 0.3, highest 2% from about 1.9 on). Shown is part of a subset that was picked to be rich in the highest values.
# System: ppGalNAc-T2 sensor
# Assay: T2 sensor activation Q score (MG/GFP ratio z-score vs DMSO controls) (SD units); higher = more sensor activation (inhibition of ppGalNAc-T2 glycosylation)
# Conditions: HEK293 sensor cells; 10 µM; 6 h
# Protocol: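 Cells were treated with compound at 10 uM for 6 h, then MG/GFP ratio was read by flow cytometry (10,000 cells per well, duplicate wells). Q = (R - R_neg)/SD_neg relative to DMSO vehicle controls; the signal rises when the glycosyltransferase is inhibited.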
row,Structure (SMILES),T2 sensor activation Q score
1,Oc1ccc(Cc2ccccc2Cl)c(O)c1,1.95
2,CS/C(=C\c1ccc(C(=O)c2ccc(C)cc2)n1C)[S+](C)[O-] (stereo not given),5.35
3,N#Cc1nnn(-c2ccc(Cl)cc2)c1N,1
4,CCOC(=O)CCCN(c1[nH]c(C)c(C)c1C#N)S(=O)(=O)c1ccc(C)cc1,1.05
5,C#CC1(N2CCCCC2)CCCCC1,0.8
6,Nc1nc(SCc2ccccn2)c2ncn(C3OC(CO)C(O)C3O)c2n1 (stereo not given),-0.15
7,Nc1ccc(-c2nc3nc(N)nc(N)c3nc2-c2ccc(N)cc2)cc1,4.95
8,O=[N+]([O-])c1ccc2c3ccccc3[s+]([O-])c2c1 (stereo not given),0.25
9,CN(C)c1ccc(/C=C(\C#N)C(=O)c2ccccc2)cc1,-0.3
10,Cc1nnc(-n2cccc2)s1,1.4
11,Nc1ccc(N=Nc2ccccc2)c2ccccc12,-0.25
12,O=C1Cc2cccc(=O)c(O)c2C(=O)O1,0.1
13,CCN(CC)CCNc1c(C)cc(CO)c(Cl)c1C,0.25
14,CC(C)(C)c1ccc(OC(=O)c2ccccc2)cc1,0.95
15,CC1(C)c2ccccc2-c2nc3ccccc3cc2C1O (stereo not given),-0.95
16,Nc1n[nH]c(-c2ccccc2)n1,0.75
17,Cc1c2oc3c(C)ccc(C(=O)N[C@@H]4C(=O)N[C@H](C(C)C)C(=O)N5CCC[C@H]5C(=O)N(C)CC(=O)N(C)[C@@H](C(C)C)C(=O)O[C@@H]4C)c3nc-2c(C(=O)N[C@@H]2C(=O)N[C@H](C(C)C)C(=O)N3CCC[C@H]3C(=O)N(C)CC(=O)N(C)[C@@H](C(C)C)C(=O)O[C@@H]2C)c(N)c1=O,-1.15
18,CN(C)c1ccc2c(c1)Sc1cc(N(C)C)ccc1N2C(=O)c1ccccc1,2.55
19,Cc1cccc2cc3cccc(C)c3nc12,0.3
20,NS(=O)(=O)c1cc2c(cc1Cl)NC(CC1CCCC1)NS2(=O)=O (stereo not given),0.8
21,N#CC(c1ccccc1)C(C/C(=N\O)c1ccccc1)c1ccccc1 (stereo not given),-0.8
22,O=C(O)/C=C/C(=O)N1Cc2cc3ccccc3nc2C1,-0.3
23,NC(=O)c1nnsc1-c1ccc(-c2snnc2C(N)=O)cc1,1.7
24,Cc1cccc(C(O)C(O)c2cccc(C)n2)n1 (stereo not given),0.55
25,Clc1ccc(Oc2nc3c(Cl)cccc3s2)cc1Cl,0.85

row,Structure (SMILES),T2 sensor activation Q score
1,OCc1nnn(-c2ccccc2)c1CO,0.8
2,Cc1cc(/C=C2\SC(=S)NC2=O)cc(C)c1O,0.35
3,CC1=CN2C(c3cccc([N+](=O)[O-])c3)=NON(c3ccc(C)cn3)C2C=C1 (stereo not given),0.85
4,CCN1CCCCC(=NO)C(=NO)CCCC1,1.05
5,CC(=O)C1C=CC(C)(C(=O)O)C2C=C(C)C(=O)C(C)(O)C12 (stereo not given),0.2
6,Cc1cc(N2CCOCC2)nc(N2CCOCC2)n1,0.15
7,CCCCSc1cc(=O)[nH]c(N)n1,1.85
8,CCOC(=O)C(=O)C1C(=O)Nc2ccccc21 (stereo not given),1.15
9,COc1cc(-c2ccc(Nc3ccccc3C(=O)O)c(OC)c2)ccc1Nc1ccccc1C(=O)O,-0.5
10,Clc1ccc2nc3ccccc3cc2c1,1.3
11,S=c1[nH]c2ccccc2n2cccc12,1.1
12,O=C(Nc1ccc(Br)cc1)Nc1ccccc1Cl,-0.9
13,Nc1o[nH]c(=O)c1C1CCCCC1,-0.8
14,CCC1=C[C@@H]2CN(C1)Cc1c([nH]c3ccccc13)[C@@](C(=O)OC)(c1cc3c(cc1OC)N(C)[C@H]1[C@@](O)(C(=O)OC)[C@H](OC(C)=O)[C@]4(CC)C=CCN5CC[C@]31[C@@H]54)C2,1.1
15,O=C(c1ccccc1)C1N=NCC1c1ccc(Cl)cc1 (stereo not given),0.05
16,COc1ccc(C(=S)N2CCN(c3ccccc3C)CC2)cc1,-0.85
17,CCSc1nc(=S)cc(C)[nH]1,-0.1
18,Cc1ccc(Cl)cc1NC(=O)c1cc2ccccc2cc1O,-0.35
19,O=C(Nc1ccc(C2=NCCCN2)cc1)Nc1ccc(C2=NCCCN2)cc1,-0.6
20,CC(C)CCCCCCCCCCCCC(=O)NCC(=O)NC1C(C)OC(Nc2ncnc3nc[nH]c23)C(O)C1O (stereo not given),8.6
21,O=C(/C=C/c1ccccc1)CC(c1ccccc1)N1CCOCC1 (stereo not given),-0.6
22,CCCCSc1ncnc2[nH]ncc12,0.45
23,NNC(=O)Cc1cc(=O)[nH][nH]1,-0.7
24,Cc1ccc(S(=O)(=O)Oc2cc(N)c3c(n2)CCC3)cc1,0.3
25,Cc1nccnc1Sc1ccccc1,-0.2

row,Structure (SMILES),T2 sensor activation Q score
1,N#CCCCCN1CCCC1,-0.65
2,COc1ccc2nc3cc(Cl)ccc3c(Nc3cc(C(C)C)c(O)cc3C)c2c1,0.55
3,S=c1nc[nH]c2c1ncn2C1CCCC1,1.4
4,CCOC(=O)N1CCN(Cc2c(O)ccc3ccccc23)CC1,-0.05
5,COC(=O)c1c(-c2ccccc2)[nH]c(-c2nccc3ccccc23)c1C(=O)OC,-0.35
6,O=C(c1ccccc1)c1ccc(Sc2ccc([N+](=O)[O-])cc2)cc1,7.7
7,CCOP(=O)(OCC)/C(C#N)=C/c1c[nH]c2ccccc12,-0.2
8,Cc1ccc(S(=O)(=O)NC(=O)Nc2nccs2)cc1,-1.2
9,Cc1ccc(S(=O)(=O)NNC(=O)C23CCC(CC2)C3)cc1,1.95
10,O=C1C=CC(=O)N1c1ccc(I)cc1Cl,-0.45
11,CCOC(=O)/C=C/c1nc(C(=O)OCC)c(C)c(=O)[nH]1,-0.1
12,CC(=NNC(N)=O)c1ccc(Cl)c(-n2cccc2)c1,0.6
13,Nc1cc(Nc2ccc(Br)cc2)nc(N)n1,0.6
14,CCOCc1cc(=O)[nH]c(SC)n1,-0.05
15,O=C1c2ccccc2C(=Cc2cccnc2)c2ccccc21,0.2
16,c1ccc(-c2nc3ccccc3s2)nc1,0.6
17,OC[C@@H]1CCC[C@H](n2cnc3c(=S)nc[nH]c32)O1,0.75
18,c1ccc2c(c1)nnn2-c1ccncc1,-0.1
19,c1ccc(-c2nc(-c3ccccn3)nc(-c3ccccn3)n2)nc1,-0.55
20,C1C2CC3C1C3/C2=N\N=C1/C2CC3C(C2)C13,0.3
21,CC(C)=NNc1ncnc2nc[nH]c12,1.25
22,Oc1ccc2ccccc2c1N=Nc1ccc(F)cc1,0.05
23,CCOC(=O)Cc1cc(=O)c2cc(C)ccc2[nH]1,0.8
24,COc1ccc2c(c1)CCCN2C(N)=Nc1ccc(Cl)cc1,1.25
25,c1ccc(NN(Cc2ccncc2)c2ccccc2)cc1,0.95

row,Structure (SMILES),T2 sensor activation Q score
1,CC(=O)NC1=C/C(=C\[N+](=O)[O-])C=C1O,-0.65
2,OC(c1cc(-c2ccc(C(F)(F)F)cc2)nc(C(F)(F)F)c1)C1CCCCN1 (stereo not given),0.5
3,CN(C)c1nc(Cl)nc2c1nc(Cl)n2C1CCCCO1 (stereo not given),1.4
4,CCOP(=O)(OCC)/C(C#N)=C/c1ccc([N+](=O)[O-])cc1,2.3
5,CC[C@]1(O)C[C@H]2CN(CCc3c([nH]c4ccccc34)[C@@](C(=O)OC)(c3cc4c(cc3OC)N(C=O)[C@H]3[C@@](O)(C(=O)OC)[C@H](OC(C)=O)[C@]5(CC)C=CCN6CC[C@]43[C@@H]65)C2)C1,1.4
6,C(=C\c1ccccn1)/c1ccccn1,2.1
7,O=c1cccc2cc(O)c(O)c(O)c2c1O,2.35
8,O=C1CC(c2ccc(O)cc2)Oc2cc(O)cc(O)c21 (stereo not given),0.75
9,C#CCSc1n[nH]c(-c2ccco2)n1,1.7
10,CN(C)c1ccc(/C=N\NC(=O)c2cnc3ccccc3c2)cc1,-0.3
11,NC(=S)N/N=C\c1cc(-c2cccc(N)c2)ccn1,0
12,O=c1ccc(Cl)n[nH]1,1.45
13,C=C1SC(=Nc2c(C)cccc2Cl)N(C(=O)c2sc3ccccc3c2Cl)C12CCCCC2,1.1
14,c1ccc2[nH]c(-c3ccncc3)nc2c1,-1.1
15,Cc1nc(N)nc(Nc2ccc(C#N)cc2)c1Br,2.35
16,O=C1c2cccc(Sc3ccccc3)c2C(=O)c2c(Sc3ccccc3)cccc21,-0.5
17,CCN(CC)CCN1c2ccccc2Sc2ccc3ccccc3c21,-0.8
18,CCC(=Cc1ccc(CC)cn1)CC,1.85
19,c1ccc(-c2nnc3oc(-c4cccs4)nn23)cc1,-1.05
20,C(=C\CSc1ccccn1)/CSc1ccccn1,-0.6
21,Cc1cnc2c(N)cc(C)c(C)c2c1,1.15
22,NC(=O)c1ccccc1NC(=O)COc1ccc(Cl)cc1,-0.45
23,Clc1ccc(Nc2nnc(-c3ccc4c(c3)OCO4)o2)cc1,-0.7
24,Nc1ccc(C(=O)Nc2cccc(N)c2)cc1,-0.5
25,CCCCOc1ccc(Nc2cc(Cl)ccc2C(=O)O)cn1,1.2

row,Structure (SMILES),T2 sensor activation Q score
1,COc1ccc(OC(=O)Nc2ccc([N+](=O)[O-])cc2OC)cc1,0.95
2,N#Cc1c(N)nc(N)nc1Nc1ccc(Br)cc1,1.15
3,O=CN/C=C\c1cc(O)ccc1O,-0.3
4,Oc1ccc(-c2nc3ccccc3s2)c(O)c1,0.2
5,Cc1cc(=O)oc2cc(OS(C)(=O)=O)ccc12,1.2
6,COc1cc2c(cc1OC)C(=O)Cc1ccc3c(c1CN(C)CC2)OCO3,1.1
7,Oc1ccc2ccccc2c1N=Nc1nccs1,0.9
8,O=S1(=O)CCN(Cc2ccccn2)CC1,0.85
9,O=[N+]([O-])c1cc(-c2cccnc2)n[nH]1,-0.35
10,NC(=O)C1=C(N)c2ccccc2C1c1ccccc1 (stereo not given),1.4
11,CN1CCC=C(C(=O)N2c3ccccc3Sc3ccc(Cl)cc32)C1,0.25
12,C[C@]12CC[C@H](O)CC1=CC[C@@H]1[C@@H]2CC[C@]2(C)c3[nH]ncc3C[C@@H]12,0.2
13,O=C(O)c1cc(O)ccc1N=Nc1ccccc1,1.55
14,Nc1ccc(SCc2nc3cccc4c3n2CCC4)cc1,0.35
15,C(COC1CC2CC1C1C2CC2OC21)OC1CC2CC1C1C2CC2OC21 (stereo not given),0.15
16,O=C(c1ccccc1)c1ccccc1C(=O)c1ccccc1,0.65
17,Nc1n[nH]c(CO)n1,1.95
18,CC(=O)OCC1OC(COC(C)=O)(c2ccc(C)cc2)C(OC(C)=O)C1OC(C)=O (stereo not given),0.15
19,CC[C@]1(O)C[C@@H]2CN(CCc3c([nH]c4ccccc34)[C@@](C(=O)OC)(c3cc4c(cc3OC)N(C)[C@H]3[C@@](O)(C(=O)OC)[C@H](OC(C)=O)[C@]5(CC)C=CCN6CC[C@]43[C@@H]65)C2)C1,2.05
20,CN(C)C=Nc1ccc(Cl)c(Cl)c1,-1.85
21,Nc1ccccc1C(=O)Nc1ccc(Cl)cc1Cl,0.45
22,C=C(C)C(=O)Oc1ccc(N=Nc2ccc(C)cc2)ccc1=O,1.1
23,CCOC(=O)N1C/C(=C\c2ccccc2)C(=O)/C(=C/c2ccccc2)C1,2.95
24,COCC(=O)Oc1cc(-c2ccc(C)cc2C)c(OC(=O)COC)c(-c2ccc(C)cc2C)c1,0.9
25,S=c1cn[nH]c2ccccc12,0.55
